# Data as given in PubChem BioAssay AID1259415 (National Center for Advancing Translational Sciences (NCATS), 2018).
# In all, about 410,000 compounds went through this assay and about 18,000 (4.4%) were called active. Inconclusive results (about 7%) are left out. The sample holds actives, similar compounds and a random draw of the others, so the mix is not that of the screen. Values without a mark were called inactive. No stated cut-off is given here; in the data, active means activity change below about -60%; inconclusive means no clear call, values can overlap the other calls; inactive means above about -39%.
# Assay: qHTS Assay for inhibitors of the human cytomegalovirus (HCMV)
# Conditions: HFF cells, HCMV-luciferase reporter, 72 h; at 57.5 µM; active compounds read low
# In short: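 Inhibition of viral replication was scored as loss of reporter luminescence in HFFs infected with HCMV-luciferase (MOI 1 PFU/cell) for 72 h; compounds tested at 2 doses, normalized to buffer and Salinomycin controls.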
# On the % scale 0 is the no-effect control and ±100 the full control effect.
row,SMILES,"activity change, negative = inhibition"
1,CCNS(=O)(=O)c1ccc(CCC(=O)N2CCN(c3ccc(OC)cc3)CC2)cc1,-33.4%
2,C/C(CC(C)C)=N\Oc1nc(C)cc(C)n1,-62.7% (active)
3,COc1ccc(Cl)cc1S(=O)(=O)N1CCC(c2ccncc2)CC1,-32.1%
4,Cn1c(=O)c2c(nc(N3CCCCCC3)n2CC(O)COc2ccc(Cl)cc2)n(C)c1=O (stereo unspecified),16.7%
5,Cc1ccc(OCC(=O)Nc2ccc(NC(=O)c3cccs3)cc2)c(C)c1,-90.8% (active)
6,CCOc1ccccc1NC(=S)N1CCN(c2cccc(C)c2C)CC1,-37.3%
7,CCOC(=O)c1c(NC(=O)COC(=O)c2ccc(S(=O)(=O)C(F)F)cc2)sc(C(=O)N(C)C)c1C,6.79%
8,CC(C)CN(Cc1c(O)ccc2c(=O)c(-c3ccccc3)coc12)CC(C)C,-72.9% (active)
9,Cc1ccc(S(=O)(=O)N(Cc2nc(-c3ccc(Cl)cc3)no2)C2CCCCC2)cc1,-16.3%
10,O=C(/C=C/c1ccc(Cl)c([N+](=O)[O-])c1)c1cccnc1,-80.5% (active)
11,COc1ccc(CCNC(=O)c2nnc(CS(=O)(=O)c3ccccc3)o2)cc1OC,-33.4%
12,CCCCN(C(=O)C1=NN(c2cc(C)ccc2C)C(=O)CC1)c1c(N)n(CCC)c(=O)[nH]c1=O,8.37%
13,Cc1ccc2nsnc2c1S(=O)(=O)N1CCCC1C(=O)O (stereo unspecified),-8.96%
14,COc1ccc(S(=O)(=O)N2CCCC(C(=O)Nc3ccc(NC(=O)c4ccccn4)cc3)C2)cc1 (stereo unspecified),62.8%
15,CCn1c(=O)c2cc(C(=O)Nc3cccc(C(C)=O)c3)sc2c2ccccc21,8.05%
16,COc1ccc(Nc2ncc(C(=O)Nc3cc(C)ccc3OC)c3ccccc23)cc1,-108% (active)
17,CCN1CCN(C(c2ccc(C)cc2)c2c(O)cc(C)n(Cc3ccco3)c2=O)CC1 (stereo unspecified),25%
18,C/C(Cc1ccccc1)=N\NC(=O)CNC(=O)c1ccccc1Cl,22.5%
19,COC(=O)c1c(NC(=O)c2ccc(Cl)c(Cl)c2)sc2c1CCCC2,15%
20,CC1CCCCC1NC(=O)CSc1nnc(N)s1 (stereo unspecified),41.4%
21,CC(=N\NC(=O)c1cc(Br)ccc1O)/C(=N/O)C(=O)Nc1ccccc1,0%
22,O=C(NCC(c1ccc2c(c1)OCO2)N1CCN(c2ccccc2)CC1)C(=O)Nc1ccccc1F (stereo unspecified),9.73%

row,SMILES,"activity change, negative = inhibition"
1,O=C1c2ccccc2C(Nc2ccc3c(c2)OCCO3)N1Cc1ccco1 (stereo unspecified),-60.9% (active)
2,Cc1ccc(C)c(N2CCN(C(=O)Cn3nc(C)c4sc5ccccc5c4c3=O)CC2)c1,23.4%
3,CC(NCCc1ccc(S(N)(=O)=O)cc1)C(=O)NCc1ccccc1 (stereo unspecified),-27.8%
4,CN(c1ccccc1)c1ccc([N+](=O)[O-])c2nonc12,-75% (active)
5,COc1ccc(-n2c(C)nc3c(cnn3-c3ccc(F)cc3)c2=O)cc1,-33.7%
6,O=C1NCC(Nc2ccccc2)C(=O)N1 (stereo unspecified),-7.88%
7,C[C@@H]1CCCCO[C@H](CN(C)Cc2ccccc2)[C@@H](C)CN([C@H](C)CO)C(=O)c2cc(NS(=O)(=O)c3ccc(Cl)cc3)ccc2O1,-31.2%
8,Cc1cccc(-n2c(SCC(N)=O)nc3c(c2=O)C2(CCCCC2)Cc2ccccc2-3)c1,-70.4% (active)
9,CC(C)COP(=O)(c1ccc(N(C)C)cc1)C(Nc1ccccc1)c1cccnc1 (stereo unspecified),-101% (active)
10,CCOc1ccccc1NC(=O)CCn1cnnn1,-4.13%
11,CC(=O)c1ccc(S(=O)(=O)NCCC(=O)N2CCN(c3ccccn3)CC2)cc1,60.8%
12,CCc1ccc(CNCc2c(C(=O)O)n(Cc3ccc(F)cc3Cl)c3cc(OC)ccc23)cc1,15.2%
13,CC(C)Oc1ccc(/C=N/NC(=O)c2nnn(-c3nonc3N)c2CN(C)C2CCCCC2)cc1,7.96%
14,Cc1ccc(S(=O)(=O)Nc2ccc(F)c(S(=O)(=O)N3CCOCC3)c2)cc1,11.9%
15,Cc1ccn(CC(=O)NC2CCCN(Cc3ccccc3F)C2)n1 (stereo unspecified),-8.34%
16,Cc1cc(C)cc(NC(=O)CCCc2nc(-c3ccccc3Cl)no2)c1,-10.6%
17,CCN1N=C(c2ccccc2)CCC1=O,-24.2%
18,Cc1ccccc1Nc1scc(-c2ccc(Br)cc2)[n+]1-c1ccccc1C,-68.6% (active)
19,O=C(NCc1ccccc1Cl)c1cccn1-c1nnc(N2CCCCC2)s1,0%
20,COC(=O)c1c(NC(=O)CSc2nncs2)sc2c1CCCCC2,-61.6% (active)
21,COc1ccc(/C=N/n2c(C)cc(C)cc2=O)cc1,-24.9%
22,COc1ccc(CNC(=O)CS(=O)Cc2nc(-c3cccc(C)c3)oc2C)cc1 (stereo unspecified),-7.8%

row,SMILES,"activity change, negative = inhibition"
1,CCCCOc1ccc(N(CC(=O)NCC2CCCO2)C(=O)CCC(=O)Nc2cc(C)ccn2)cc1 (stereo unspecified),36.3%
2,COc1cc(NC(=O)CN2CCN(S(=O)(=O)c3ccc(Br)cc3)CC2)cc(OC)c1,10.7%
3,CCN1CCN(Cc2c(O)ccc3oc(C)c(C(=O)Nc4ccc(C)cc4C)c23)CC1,-4.07%
4,COc1ccc(C2Sc3ccccc3NC3=C2C(=O)c2ccccc23)c(OC)c1OC (stereo unspecified),-74.4% (active)
5,CC(=O)c1ccc(NC(=O)CSc2nc(-c3ccccc3F)nc3c2c(=O)n(C)c(=O)n3C)cc1,0.932%
6,C=CCn1cc(-c2cccc(C(F)(F)F)c2)cc(C#N)c1=O,-25.4%
7,O=C(O)c1cc(S(=O)(=O)N(Cc2ccccc2)c2ccccc2)ccc1Cl,-27.4%
8,O=C(CSc1nnnn1C1CCCC1)Nc1ccc2c(c1)OCCO2,15.2%
9,Cc1cccc(N2CCN(C(=O)c3ccc(Nc4nc5ccccc5n5nnnc45)cc3)CC2)c1C,9.29%
10,COc1cncc(-c2cnc3sc(NCCc4ccccn4)nn23)c1,-64.8% (active)
11,N#C/C(=C\c1ccccc1F)c1nc2ccccc2c(=O)[nH]1,-22.3%
12,O=C(COc1ncnc2ccccc12)NC(=O)NCc1ccccc1,-32.5%
13,Cc1[nH]n(-c2ccccc2)c(=O)c1/C=N/NC(=O)c1ccoc1C,-99.7% (active)
14,CCCCCCCCCCCCC(NC(C)=O)(C(=O)OCC)C(=O)OCC,12.4%
15,CCOC(=O)C1CCCN(C(=O)c2ccc(C)c(F)c2)CC1 (stereo unspecified),-2.4%
16,CCC(=O)c1ccc(OCC(O)CN2CCN(c3cccc(C(F)(F)F)c3)CC2)cc1 (stereo unspecified),-2.36%
17,C/C(=N\Nc1nc(N2CCOCC2)nc(N2CCOCC2)n1)c1ccc([N+](=O)[O-])cc1,-66% (active)
18,COc1ccc(NS(=O)(=O)c2cc3c4c(c2)CC(=O)N4CCC3)cc1Cl,-18.7%
19,CCN1CCN(Cc2nc3c(c(=O)n(C)c(=O)n3C)n2CC(=O)c2ccccc2)CC1,-5.14%
20,COc1ccc(NC(=O)c2sc(=O)n(Cc3ccc(S(=O)(=O)N(C)C)cc3)c2C)cc1,-0.573%
21,COc1ccc(CC(=O)Nc2nc(-c3ccc(F)c(F)c3)cs2)cc1OC,-78.6% (active)
22,CCCN(CCC)CCNC(=O)c1ccc2c(c1)NC(=O)C(CS(=O)(=O)Cc1cccc(Br)c1)N2 (stereo unspecified),-22.3%

row,SMILES,"activity change, negative = inhibition"
1,O=C(CN1C2CCC1CC(NC(=O)C1CC1)C2)NCc1ccccc1 (stereo unspecified),18.9%
2,NS(=O)(=O)c1ccc2nc(NC(=O)COc3ccccc3)sc2c1,-8.44%
3,N#CCC(=O)NC(=O)NCC1CC1,-12.8%
4,O=C(CSc1nnc(Cn2cnc3ccccc32)o1)c1ccccc1,-35.1%
5,Cc1ccc(-c2cc(N)n(Cc3cccc(Cl)c3)n2)cc1,-21.8%
6,COc1ccc(S(=O)(=O)N2CCN(c3ccc(F)cc3)CC2)cc1-c1noc(C)n1,-18.6%
7,Cc1ccc2nc(COc3cccc(NC(=O)Nc4ccc(C)c(Cl)c4)c3)cc(=O)n2c1,26.6%
8,CSc1nc(C)nc2c1c(=O)n(C)c(=O)n2C,6.36%
9,CCc1cccc(NC(=O)CSc2nccn2C)c1,73.7%
10,COCC(C)n1c(SCc2ccc(C(=O)OC)o2)nc2ccccc2c1=O (stereo unspecified),-23%
11,COc1cn(CC(=O)Nc2cccc(C)c2C)c(CN2CCCCC2)cc1=O,6.56%
12,COc1cccc(N2CCN(S(=O)(=O)c3ccc4c(c3)CCCN4C(C)=O)CC2)c1,-9.24%
13,CCOC(=O)c1cc2c(=O)n3ccccc3nc2n(CC2CCCO2)c1=NC(=O)c1ccccc1Br (stereo unspecified),24.4%
14,CCc1nc2cccnc2n1-c1ccc(C(=O)O)cc1,-6.51%
15,CCOc1ccc(C(CCc2ccccc2)NC(=O)c2ccc(OC)c(OC)c2)cc1OCC (stereo unspecified),37%
16,COC(=O)c1ccc(NC(=O)c2cc3c(CO)cnc(C)c3oc2=Nc2cccc(C(N)=O)c2)cc1,-2.9%
17,COc1ccccc1NC(=O)C1=C(C)Nc2nc(SCC(=O)c3ccc(C)cc3)nn2C1c1ccccc1C (stereo unspecified),-1.97%
18,Cc1ccccc1N1CCN(C(=O)c2cccnc2)CC1,-6.56%
19,CCOc1ncccc1C(=O)Nc1ccc(S(=O)(=O)Nc2nc(C)cc(C)n2)cc1,4.63%
20,CCOC(=O)Cn1c(=O)n(C2CCCCC2)c2nc(-c3cccc(OC)c3)nc(C(N)=O)c21,18.1%
